Screening results deposited in PubChem by National Center for Advancing Translational Sciences (NCATS).
GCN5L2 inh = qHTS Assay for Inhibitors of GCN5L2 | GCN5L2 HAT assay, ThioGlo1 CoA-SH fluorescence | Histone acetyltransferase KAT2A (Homo sapiens), Q92830 | 390,000 compounds, 0.21% hits | Potency, µM (titrated, usually from 58.9 µM), for the others: at the top dose activity change, negative = inhibition, usual class: inhibitors; note: % is set by controls: 0 for no effect and ±100 for the full control effect
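GCN5L2 (20nM final) in 50mM HEPES, 0.1mM EDTA pH 7.5, 0.01% Tween-20 was preincubated 15 min at room temperature with compound, then given ThioGlo1 (50uM), H3(1-25) peptide (75uM) and acetyl-CoA (70uM); CoA-thiol fluorescence (Ex340/Em540) was read at 0 and 20 min.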
GLS inh = qHTS for Inhibitors of Glutaminase (GLS). Glutaminase kidney isoform, mitochondrial (Homo sapiens), O94925. Potency, µM (doses to about 45.5 µM), inactives show top-dose activity change, negative = inhibition, actives largely listed as inhibitors. GLS enzymatic activity, qHTS titration. 410,000 compounds, 0.21% hits. AID 624170, 2012; note: % is set by controls: 0 for no effect and ±100 for the full control effect
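Human kidney-isoform GLS in 45 mM KH2PO4 pH 8.2, 0.02% Tween-20, with compound, started with 1mM L-Glutamine (added stock). Glutamate oxidase/HRP/Amplex red coupled fluorescence read at start and after 30 min at RT.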
POLI inh = qHTS for Inhibitors of Polymerase Iota; DNA polymerase iota (Homo sapiens), Q9UNA4; Pol iota fluorescent replication assay, 10 min; Potency, µM (highest dose often 115 µM), inactives show at the highest dose activity, negative = inhibition, hits mostly inhibitors; 390,000 compounds, 1% hits
Target sequence (Q9UNA4 whole entry, looked up): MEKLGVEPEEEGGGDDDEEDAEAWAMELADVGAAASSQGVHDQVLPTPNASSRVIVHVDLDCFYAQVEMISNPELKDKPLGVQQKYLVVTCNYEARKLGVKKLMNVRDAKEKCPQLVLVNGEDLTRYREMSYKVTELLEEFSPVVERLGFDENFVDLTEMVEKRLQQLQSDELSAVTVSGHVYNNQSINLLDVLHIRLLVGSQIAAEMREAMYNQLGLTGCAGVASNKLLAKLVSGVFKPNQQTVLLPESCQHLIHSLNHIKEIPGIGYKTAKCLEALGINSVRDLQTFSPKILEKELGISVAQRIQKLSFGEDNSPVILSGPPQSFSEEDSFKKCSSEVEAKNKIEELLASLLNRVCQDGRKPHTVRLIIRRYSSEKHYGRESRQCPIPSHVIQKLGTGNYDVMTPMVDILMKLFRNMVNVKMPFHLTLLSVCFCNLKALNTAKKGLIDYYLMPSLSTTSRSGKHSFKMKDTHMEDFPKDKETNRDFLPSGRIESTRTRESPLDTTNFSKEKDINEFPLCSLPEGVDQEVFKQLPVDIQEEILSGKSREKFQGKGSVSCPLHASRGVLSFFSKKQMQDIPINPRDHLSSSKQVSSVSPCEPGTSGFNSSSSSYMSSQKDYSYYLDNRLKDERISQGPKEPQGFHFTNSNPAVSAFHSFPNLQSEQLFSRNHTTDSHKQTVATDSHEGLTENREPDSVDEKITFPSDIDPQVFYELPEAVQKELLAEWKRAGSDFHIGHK
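Fluorescent replication assay read twice, at 0 min and 10 min after adding 50 nM (final) substrate. Enzyme (10 nM) and compounds were first incubated 15 min at room temperature; enzyme-free buffer wells were negative controls.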
POLH inh = qHTS for Inhibitors of Polymerase Eta | recombinant Pol eta, fluorescent DNA replication assay | Potency, µM (highest dose often 114 µM), for the others: top-dose activity change, negative = inhibition, most hits filed as inhibitors | 390,000 compounds, 1.2% hits | AID 588591, 2011; note: % is set by controls: 0 for no effect and ±100 for the full control effect
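Pol eta at 10 nM preincubated with compounds 15 min at room temperature; reaction started with fluorescent substrate (50 nM final) and read kinetically at 0 and 10 min.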
POLK inh = qHTS for Inhibitors of Polymerase Kappa; purified Pol kappa, fluorescent DNA synthesis assay, 10 min; 400,000 compounds, 0.53% hits; Potency, µM (doses to about 107 µM), for the others: at the highest dose activity, negative = inhibition, usual class: inhibitors; note: % is set by controls: 0 for no effect and ±100 for the full control effect
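Enzyme at 10 nM met test compounds for 15 min at room temperature. Substrate addition (50 nM final) began the reaction, which was monitored by fluorescence at 0 and 10 min.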
Pol beta inh = qHTS Assay for Inhibitors of DNA Polymerase Beta; Pol beta primer extension/strand displacement, fluorescence kinetic; Potency, µM (series often up to 114 µM), inactives show at the highest dose activity change, negative = inhibition, usual class: inhibitors; 340,000 compounds, 1.3% hits; AID 485314, 2010; note: % is set by controls: 0 for no effect and ±100 for the full control effect
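Enzyme-only controls used 10 nM Pol beta; buffer lacking enzyme served as negative control. Compound preincubated 15 min, then 50 nM substrate added; 0 and 10 min reads at room temperature.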
* = called active by the depositor; i = inactive; ? = inconclusive; / = no result shown; ! = repeats disagree; [ ] = dose if it differs, or a comment. An excerpt weighted towards active compounds, which were near 2.4% of everything screened. Calls come from the whole dose curve; as a rule, active = well fitted inhibition curve with a large enough effect; inconclusive = small, poorly fitted or top-dose-only effect, or another doubt; inactive = no such curve, though single readings can be large or run the other way. Potency is the fitted concentration of half-maximal effect.

SMILES	GCN5L2 inh	GLS inh	POLI inh	POLH inh	POLK inh	Pol beta inh
O=C(CN1C(=O)/C(=C/c2ccco2)SC1=S)Nc1ccc(O)c(C(=O)O)c1	-35%	-10%	-41%	?	?	10µM*
CCOc1cccc(NC(=O)/C(C#N)=C/c2cccnc2)c1	-28%	4%	-16%	-7%	-7%	2%
Cc1ccc(-c2csc3ncnc(SCc4ccc(C(=O)O)cc4)c23)cc1	?	1%	-24%	79µM*	7%	?
CC[C@]12c3[nH]c4cc(-c5ccco5)ccc4c3CCN1C(=O)[C@@H](CC(=O)NCCC1=CCCCC1)C[C@@H]2C(=O)N1CCN(C(=O)c2ccco2)CC1	?	-2%	7.9µM*	-10%	28µM*	/
CCOC(=O)N/N=C(C)/C=C/c1ccco1	-2%	-2%	11%	-12%	5%	14%
O=C(NCC(c1cccnc1)N1CCc2ccccc21)C(=O)Nc1ccccc1F (stereo unspecified)	-6%	21%	6%	-11%	-13%	-21%
CC(=O)c1ccc(NC(=O)c2ccc3snnc3c2)cc1	-5%	0%	?	?	-14%	25µM*
COc1ccc2nc(NC(=O)c3nc(S(=O)(=O)Cc4ccc(C)cc4)ncc3Cl)sc2c1	-27%	-2%	89µM*	?	?	?
COc1ccc(N=Cc2c(O)n(-c3ccc(OC)cc3)c(=O)c3ccccc23)cc1	-2%	0%	-16%	13%	-17%	0%
COc1ccccc1CNC(=O)c1ccc2c(c1)nc(C)n2-c1cccc(C)c1	-3%	1%	?	-5%	-10%[60.1 µM]	15%
NCCCNCCCCNC(=O)C(O)NC(=O)CCCCCCN=C(N)N (stereo unspecified)	/	-7%	/	/	/	/
O=C(NCCCO)Nc1ccc2nc(-c3ccco3)c(-c3ccco3)nc2c1	16µM*	/	/	/	/	1.8µM*
COc1ccc(NC(=O)Cn2nnc(-c3nc(-c4ccncc4)no3)c2N)cc1OC	-6%	-2%	25%	/	-6%	79µM*
CCOC(=O)N1CCN(c2cc(NCCC(=O)O)c3c4c(onc24)-c2ccccc2C3=O)CC1	?	18µM*	?	3.2µM*	18µM*	25µM*
O=C(CSc1nc(NS(=O)(=O)c2ccccc2)cc(=O)[nH]1)Nc1ccccc1C(F)(F)F	-4%	-5%	4%	-3%	-4%	3%
COc1ccc(C(=O)n2cnc(N)n2)cc1	2.2µM*	-11%	?	-14%	-9%	13%
O=C(O)c1cc2nccc(-c3ccco3)n2n1	-17%	11µM*	?	18µM*	?	0%
C=C1NN(CC#N)C(=O)N1c1ccc(OCc2ccccc2)cc1	/	/	16%	/	-6%	/
CCOc1ccc(CCNC(=O)Cn2nc(CC)n3c(cc4ccccc43)c2=O)cc1	-1%	-2%	40%	-13%	4%	3%
CC(C)(C)n1ncc2c(=O)n(Cc3cccc(C(F)(F)F)c3)cnc21	/	/	-20%	/	-15%	/
O=C(Cc1cccs1)Nc1ccc(N2CCOCC2)cc1	-8%	0%	?	25µM*	-26%	25µM*
CN(C)CCCOc1c2ccccc2n(Cc2ccccc2)[n+]1[O-]	9%	/	/	/	29%[60.1 µM]	/
O=C(CSc1ncnc2scc(-c3ccccc3)c12)N1CCN(Cc2ccc3c(c2)OCO3)CC1	?	-6%	?	?	-18%	16µM*
CN1C(=O)NC(c2ccccc2)C2=C1CN(c1ccc3ccccc3c1)C2=O (stereo unspecified)	-9%	1%	9%	11µM*	-4%	-10%
Fc1cccc(-n2ncc3c2ncn2nc(COc4ccc(Cl)cc4)nc32)c1	-9%	4%	1%	/	19%	11%
SMILES	GCN5L2 inh	GLS inh	POLI inh	POLH inh	POLK inh	Pol beta inh
CN(C[C@H](Cc1ccccc1)N(C[C@H](CC1CCCCC1)N(CCc1ccccc1)N=O)N=O)N=O	-2%	-2%	89µM*	-12%	?	11%
CN(C)/C=C/C(=O)/C=C/c1cn(-c2ncc(C(F)(F)F)cc2Cl)c2ccccc12	-22%	2%	8%	-17%	-21%	25µM*
Cc1ccc(C)c(NC(=O)CCc2c(C)n(C)c3cc(-c4ccccc4C)nn3c2=O)c1	-10%	-6%	13%	-8%	-2%[60.1 µM]	-2%
CC1=CC(=O)CC2C1(C)CCC(C)C2(C)CCC(C)CC(=O)O (stereo unspecified)	-14%	-5%	89µM*	79µM*	-28%	45µM*
Cc1cccc(Cn2c(SCc3ccc(C(=O)N4CCCCCC4)cc3)nc3ccncc32)c1	-3%	9%	?	-15%	6%	10%
Nc1ccc2oc(=O)ccc2c1I	0%	/	/	/	13%[60.1 µM]	/
CCOC(=O)c1c(-c2ccc(C)cc2)csc1NC(=O)/C(C#N)=C/c1ccc(O)c(OC)c1	-15%	2%	?	28µM*	-32%	5%
Cc1c(C#N)c(O)[nH]c(=O)c1N=Nc1ccc(Cl)c(C(=O)O)c1	-20%	0%	5%	-6%	-5%[60.1 µM]	15%
CCc1ccc(NC(=O)C(C)OC(=O)c2ccc(NS(=O)(=O)c3ccc(C)c([N+](=O)[O-])c3)cc2)cc1 (stereo unspecified)	-14%	22%	?	79µM*	?	-2%
CC(NC(=O)CSc1nc2sc3c(c2c(=O)n1-c1ccccc1)CCCC3)c1ccccc1 (stereo unspecified)	1%	2%	-11%	10%	-5%[60.1 µM]	-2%
